# Results reported in the supplement of paper PMC8728848.
# The sample as a whole holds a higher share of the strongest signals than the screen did.
# How the values were obtained:
# Experiment in all cases: glycan array binding signal (z-score within array); higher = stronger binding
# Settings in all cases: glycan notation: IUPAC condensed, linker removed
# [1] = target: Fuc(a1-2)Gal(b1-3)GlcNAc(b1-2)Man(a1-3)[Fuc(a1-2)Gal(b1-3)GlcNAc(b1-2)Man(a1-6)]Man(b1-4)GlcNAc(b1-4)GlcNAc
# How it was run: (§1)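 Arrays were curated from the Consortium for Functional Glycomics database, 3228 in total, and kept only where the protein sequence was available. Binding is expressed as a within-array Z-score. This score was averaged across arrays of the same protein sequence at different concentrations or buffers and across linkers, and negative values can be read as non-binding.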
# [2] = target: Fuc(a1-2)Gal(b1-3)GlcNAc(b1-3)Gal(b1-4)Glc
# How it was run: as §1
# [3] = target: Fuc(a1-2)Gal(b1-3)GlcNAc(b1-3)[Gal(b1-4)GlcNAc(b1-6)]Gal(b1-4)Glc
# How it was run: as §1
# [4] = target: Fuc(a1-2)Gal(b1-4)Glc
# How it was run: as §1
# [5] = target: Fuc(a1-2)Gal(b1-4)GlcNAc(b1-6)GalNAc
# How it was run: as §1
# [6] = target: Fuc(a1-2)[Gal(a1-3)]Gal(b1-3)GalNAc
# How it was run: as §1
# [7] = target: Fuc(a1-2)[Gal(a1-3)]Gal(b1-4)Glc
# How it was run: as §1
# [8] = target: Fuc(a1-2)[Gal(a1-4)]Gal(b1-4)GlcNAc
# How it was run: as §1
# [9] = target: Fuc(a1-2)[GalNAc(a1-3)]Gal(b1-4)GlcNAc
# How it was run: as §1
# [10] = target: Fuc(a1-3)[Gal(b1-4)]GlcNAc(b1-2)Man(a1-3)[Fuc(a1-3)[Gal(b1-4)]GlcNAc(b1-2)Man(a1-6)]Man(b1-4)GlcNAc(b1-4)GlcNAc
# How it was run: as §1
# [11] = target: Fuc(a1-3)[Gal(b1-4)]GlcNAc(b1-6)GalNAc
# How it was run: as §1
# [12] = target: Gal(a1-3)Gal(b1-3)GlcNAc(b1-2)Man(a1-3)[Gal(a1-3)Gal(b1-3)GlcNAc(b1-2)Man(a1-6)]Man(b1-4)GlcNAc(b1-4)GlcNAc
# How it was run: as §1
# [13] = target: Gal(a1-3)Gal(b1-3)[Fuc(a1-4)]GlcNAc(b1-2)Man(a1-3)[Gal(a1-3)Gal(b1-3)[Fuc(a1-4)]GlcNAc(b1-2)Man(a1-6)]Man(b1-4)GlcNAc(b1-4)GlcNAc
# How it was run: as §1
# [14] = target: Gal(a1-4)Gal(b1-3)GlcNAc(b1-2)Man(a1-3)[Gal(a1-4)Gal(b1-3)GlcNAc(b1-2)Man(a1-6)]Man(b1-4)GlcNAc(b1-4)GlcNAc
# How it was run: as §1
# [15] = target: Gal(a1-4)Gal(b1-4)Glc
# How it was run: as §1
# [16] = target: Gal(b1-3)GlcNAc(b1-2)Man(a1-3)[Gal(b1-3)GlcNAc(b1-2)Man(a1-6)]Man(b1-4)GlcNAc(b1-4)GlcNAc
# How it was run: as §1
# [17] = target: Gal(b1-3)GlcNAc(b1-3)Gal(b1-4)[Fuc(a1-3)]GlcNAc(b1-6)[Gal(b1-3)GlcNAc(b1-3)]Gal(b1-4)Glc
# How it was run: as §1
# [18] = target: Gal(b1-3)GlcNAc6S
# How it was run: as §1
# [19] = target: Gal(b1-4)GlcNAc(b1-2)Man(a1-3)[Man(a1-6)]Man(b1-4)GlcNAc(b1-4)GlcNAc
# How it was run: as §1
# [20] = target: Gal(b1-4)GlcNAc(b1-3)Gal(b1-4)GlcNAc(b1-3)Gal(b1-4)GlcNAc(b1-2)Man(a1-3)[Gal(b1-4)GlcNAc(b1-3)Gal(b1-4)GlcNAc(b1-3)Gal(b1-4)GlcNAc(b1-2)Man(a1-6)]Man(b1-4)GlcNAc(b1-4)GlcNAc
# How it was run: as §1
# [21] = target: Gal(b1-4)GlcNAc(b1-3)Gal(b1-4)GlcNAc(b1-3)Gal(b1-4)GlcNAc(b1-3)Gal(b1-4)GlcNAc(b1-2)Man(a1-3)[Gal(b1-4)GlcNAc(b1-3)Gal(b1-4)GlcNAc(b1-3)Gal(b1-4)GlcNAc(b1-3)Gal(b1-4)GlcNAc(b1-2)Man(a1-6)]Man(b1-4)GlcNAc(b1-4)GlcNAc
# How it was run: as §1
# [22] = target: Gal(b1-4)GlcNAc(b1-3)Gal(b1-4)GlcNAc(b1-3)Gal(b1-4)GlcNAc(b1-3)Gal(b1-4)GlcNAc(b1-3)Gal(b1-4)GlcNAc(b1-2)Man(a1-3)[Gal(b1-4)GlcNAc(b1-3)Gal(b1-4)GlcNAc(b1-3)Gal(b1-4)GlcNAc(b1-3)Gal(b1-4)GlcNAc(b1-3)Gal(b1-4)GlcNAc(b1-2)Man(a1-6)]Man(b1-4)GlcNAc(b1-4)GlcNAc
# How it was run: as §1
# [23] = target: Gal(b1-4)GlcNAc(b1-3)Gal(b1-4)[Fuc(a1-3)]GlcNAc(b1-3)Gal(b1-4)[Fuc(a1-3)]GlcNAc
# How it was run: as §1
# [24] = target: Gal(b1-4)GlcNAc(b1-6)GalNAc
# How it was run: as §1
# [25] = target: Gal3S(b1-3)GlcNAc
# How it was run: as §1
# [26] = target: Gal6S(b1-4)Glc6S
# How it was run: as §1
# [27] = target: Gal6S(b1-4)GlcNAc
# How it was run: as §1
# [28] = target: GalNAc(b1-4)Gal(b1-4)Glc
# How it was run: as §1
# [29] = target: Glc(a1-6)Glc(a1-6)Glc(a1-6)Glc
# How it was run: as §1
# [30] = target: Glc(b1-4)Glc
# How it was run: as §1
binder,measurement,setting,value
PX9961Q-bfa-504-27-504 (Bacteroides fragilis) (protein) NDWLDRKPADGIPSEDAITNYNDALTARTGMYDGIQGNSNATSYYGARMFYYGDVRADDMQARTQGMRSSSCYEMLYTVDDAPNMWNIPYNVIRRANRLIEAINEKKVTDATEAQIGKIYSEALVVRALVHFDLVRIYGMPYTADNGASLGVPVIVKPLERNDLPSRNTVAEVYTQVITDLTDAINSGYLAKDQTPGYINEWAAKALLTRVYLTKGDNENALKVAEDIITNSPYKLWTNEEYVNAWYKSNGAHTNEMIFEVVNASNDDWTDRNGIAYLLNENGYADAIVTKSFMNMLSQDPKDVRIGMVLPAQYDKDLQEEYGDAKIFINKFPADKDDVGEMRLNNLPLLRLSEVYLSAAEAAAKLGGHQDKAAKYLNEIVQRANPEAKAISEADATVERIILERRKEMIGEGQRYFDALRNNETIVRYKDEGDKGYHYSLIKESQSFDRTYFRAILPIPVDETNVNPNLRAQQNPGY,glycan array binding signal (z-score),[1],2.69
same,glycan array binding signal (z-score),[2],0.015
same,glycan array binding signal (z-score),[3],-0.322
same,glycan array binding signal (z-score),[4],-0.701
same,glycan array binding signal (z-score),[5],0.145
same,glycan array binding signal (z-score),[6],0.904
same,glycan array binding signal (z-score),[7],0.106
same,glycan array binding signal (z-score),[8],1.12
same,glycan array binding signal (z-score),[9],-0.704
same,glycan array binding signal (z-score),[10],0.155
same,glycan array binding signal (z-score),[11],4.03
same,glycan array binding signal (z-score),[12],0.772
same,glycan array binding signal (z-score),[13],8.13
same,glycan array binding signal (z-score),[14],2.6
same,glycan array binding signal (z-score),[15],0.623
same,glycan array binding signal (z-score),[16],3.77
same,glycan array binding signal (z-score),[17],12.8
same,glycan array binding signal (z-score),[18],-0.822
same,glycan array binding signal (z-score),[19],-0.622
same,glycan array binding signal (z-score),[20],2.45
same,glycan array binding signal (z-score),[21],2.49
same,glycan array binding signal (z-score),[22],0.85
same,glycan array binding signal (z-score),[23],-0.284
same,glycan array binding signal (z-score),[24],0.056
same,glycan array binding signal (z-score),[25],-0.053
same,glycan array binding signal (z-score),[26],-0.063
same,glycan array binding signal (z-score),[27],-0.679
same,glycan array binding signal (z-score),[28],0.821
same,glycan array binding signal (z-score),[29],-0.611
same,glycan array binding signal (z-score),[30],-0.009
